Measurements as given in PubChem BioAssay (NCATS).
Records with an inconclusive call do not appear. Unmarked numbers belong to inactive results. The source made the active and inactive calls. Calls follow the shape of the dose curve; as a rule, active = well fitted cell-killing curve with a large enough effect; inconclusive = small, poorly fitted or top-dose-only effect, or effect the other way; inactive = no such curve, though single readings can be large or run the other way. Non-standard residues stand in square brackets, D forms with d. Residues, ends and D or L forms follow the SMILES beside them. Peptide text beside a SMILES is read from it. *: point of attachment. Sta = CC(C)C[C@H](N)[C@@H](O)CC(=O)O; Isovaleryl = CC(C)CC(=O)*

Assay: Quantitative High-Throughput drug screen in 47 multiple myeloma cell lines against the NCATS MIPE library collection: XG6_PLB cell viability assay (AID 1919865); also: nearly all actives have a fitted effect of over 40% in size;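 as to viability (% of control): 100% = DMSO-only wells and 0% = media-only wells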
Details: XG6 myeloma viability, CellTiter-Glo ATP luminescence, 48 h; series mostly up to 45.8 µM; viability (% of control): at the top concentration
Outline: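 Inhibition of viability over 48 h was scored by ATP content (CellTiter-Glo) in 500-cell wells. Zero and full viability were defined by media-only and DMSO-only wells.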
Potency is read from the fitted curve at half-maximal effect.

Structure (SMILES) | Potency | viability (% of control) [%]
CC1(C)C(=O)N(CCN2CCC(C(=O)c3ccc(F)cc3)CC2)c2ccccc21 | 4.69 µM (active) | 
Nc1cc(C(Cl)=C(Cl)Cl)c(S(N)(=O)=O)cc1S(N)(=O)=O | 11.8 µM (active) | 
COC(=O)[C@H](Cc1ccccc1)NC(=O)[C@@H](N)CC(=O)O (H-Asp-Phe-OMe) | 14.8 µM (active) | 
CS(=O)(=O)OCCCCOS(C)(=O)=O |  | 111
O=C(NCCO[N+](=O)[O-])c1cccnc1 |  | 142
Cc1ccc(Nc2nccc(N(C)c3ccc4c(C)n(C)nc4c3)n2)cc1S(N)(=O)=O | 11.8 µM (active) | 
NS(=O)(=O)c1cc(C(=O)O)c(NCc2ccco2)cc1Cl |  | 86.2
Nc1nc(Cl)nc2c1ncn2[C@H]1C[C@H](O)[C@@H](CO)O1 | 0.935 µM (active) | 
Cc1cccc(CN2CCN(C(c3ccccc3)c3ccc(Cl)cc3)CC2)c1 (centres undefined) | 14.8 µM (active) | 
Cc1cc(=O)c2c(O)c3c(O)cc(=O)c4c3c3c(cc(O)c1c23)C(C)(C)C=4O | 0.743 µM (active) | 
COc1cc2c(cc1OC)C1CC(=O)C(CC(C)C)CN1CC2 (centres undefined) |  | 92.3
CN1C(C(=O)Nc2ccccn2)=C(O)c2sccc2S1(=O)=O |  | 108
CC(C)CC(=O)N[C@H](C(=O)N[C@H](C(=O)N[C@@H](CC(C)C)[C@@H](O)CC(=O)N[C@@H](C)C(=O)N[C@@H](CC(C)C)[C@@H](O)CC(=O)O)C(C)C)C(C)C (Isovaleryl-VV[Sta]A[Sta]-OH) |  | 96.8
COC(=O)N[C@H](C(=O)N[C@@H](Cc1ccccc1)[C@@H](O)CN(Cc1ccc(-c2ccccn2)cc1)NC(=O)[C@@H](NC(=O)OC)C(C)(C)C)C(C)(C)C |  | 91.1
